The whole screen tested about 1,900 compounds, of which about 250 (13%) were called active. Roughly 4% stayed inconclusive and do not appear here.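 The calls were made as follows: active = fitted curve reaches 40% rescue activity at or below the top valid dose, in every test run; inconclusive = test runs disagree, some active and some inactive; inactive = every run misses the threshold or moves the wrong way.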 These entries were drawn from the full list. Measured potencies and affinities stand elsewhere.
Experiment: suppressors of statin myotoxicity in myotubes, dose response, cell-based, C2C12 myotubes, ATP luminescence, cherry pick (AID 624405);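 also: myotubes are challenged with simvastatin at 10 µM to lower ATP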
Conditions: C2C12 myotubes + simvastatin, 48 h, scaled: DMSO wells 0, geranylgeraniol wells 100; series mostly up to 19.5 µM; rescue activity (ATP increase): at the top concentration

SMILES | rescue activity (ATP increase)
C[C@@H]1CCCCO[C@@H](CN(C)Cc2ccc(C(F)(F)F)cc2)[C@H](C)CN([C@@H](C)CO)C(=O)c2cc(NC(=O)c3ccncc3)ccc2O1 | 24.7% (inactive)
C[C@H]1CCCCO[C@@H](CN(C)C(=O)Nc2ccc3c(c2)OCO3)[C@@H](C)CN([C@@H](C)CO)C(=O)c2cc(NS(=O)(=O)c3cccs3)ccc2O1 | 12.1% (inactive)
COc1ccc(S(=O)(=O)Nc2ccc3c(c2)C(=O)N([C@@H](C)CO)C[C@H](C)[C@@H](CN(C)S(=O)(=O)c2cccs2)OCCCC[C@@H](C)O3)cc1 | 11.9% (inactive)
CCOc1ccc(C2SCC(=O)N2c2c(C)n(C)n(-c3ccccc3)c2=O)cc1 (stereo not given) | 41.8% (inactive)
COc1ccccc1Oc1ccc2c(c1)C(=O)N(c1ccc(O)cc1)C2=O | -8.71% (inactive)
C[C@@H]1CN([C@H](C)CO)C(=O)c2cc(C#CC3CCCCC3)cnc2O[C@@H]1CN(C)C(=O)C1CCCCC1 | -7.4% (inactive)
COc1ccc(Br)cc1C1SCCN1S(C)(=O)=O (stereo not given) | 13% (inactive)
CCC12CC3CC(C1)CC(C(=O)NNC(N)=O)(C3)C2 | 14.5% (inactive)
COCCNC(=O)C(c1ccc(C)o1)N(Cc1ccc(OC)cc1)C(=O)Cn1nnc2ccccc21 (stereo not given) | 14.8% (inactive)
C=CCOc1ccc(/C(CC)=N/O)cc1OC | -3.5% (inactive)
CS(=O)(=O)N(CC(=O)NCc1ccco1)c1ccc(OCc2ccccc2)cc1 | 23.1% (inactive)
COc1cccc(NC(=O)N(C)C[C@H]2Oc3ncc(C#Cc4ccc(F)cc4)cc3C(=O)N([C@@H](C)CO)C[C@@H]2C)c1 | 19.9% (inactive)
CC(C)NC(=O)N1[C@@H](C#N)[C@H](c2ccc(-c3ccc(F)cc3)cc2)[C@@H]1CO | 23.1% [at 21 µM] (inactive)
COc1ccc(-c2ccc([C@H]3[C@@H](C#N)N(C(=O)NC4CCCCC4)[C@@H]3CO)cc2)cc1 | 39% (inactive)
N#C[C@H]1[C@H](c2ccc(-c3ccc(F)cc3)cc2)[C@@H](CO)N1C(=O)Cc1ccccc1 | 32.6% (inactive)
CC(C)NC(=O)N1[C@H](CO)[C@@H](c2ccc(-c3ccc(F)cc3)cc2)[C@@H]1C#N | 37.9% (inactive)
CC(C)NC(=O)N1[C@H](C#N)[C@@H](c2ccc(-c3ccc(F)cc3)cc2)[C@@H]1CO | 32.4% [at 21 µM] (inactive)
COc1ccc(CC(=O)NC(CC(=O)O)c2cccc([N+](=O)[O-])c2)cc1 (stereo not given) | 36.5% (inactive)
N#Cc1ccc(Oc2ccc(/C=N/O)cn2)cc1 | 32.7% (inactive)
COc1ccc(N2CCN(C(=O)COc3ccc4c(C)cc(=O)oc4c3C)CC2)cc1 | -26.7% (inactive)
C[C@H]1CN([C@@H](C)CO)C(=O)c2cc(NS(=O)(=O)c3ccc(Cl)cc3)ccc2O[C@H]1CN(C)S(=O)(=O)c1cccs1 | 33.6% (inactive)
C[C@@H]1CN([C@@H](C)CO)C(=O)c2cc(NC(=O)Nc3ccc(F)cc3)ccc2O[C@@H](C)CCCCO[C@@H]1CN(C)S(=O)(=O)c1cccs1 | 6.85% (inactive)
COCCCn1cnc2c(c1=O)c1nc3ccccc3nc1n2-c1ccccc1 | 38.6% (inactive)
C[C@@H]1CN([C@@H](C)CO)C(=O)Cc2cc(NC(=O)Cn3cnnn3)ccc2O[C@H]1CN(C)Cc1ccc(Oc2ccccc2)cc1 | -3.67% (inactive)
COc1ccc(N2Nc3n[nH]c(N)c3N2)cc1 | 9.38% (inactive)
C[C@@H]1CCCCO[C@H](CN(C)Cc2ccc(C(F)(F)F)cc2)[C@H](C)CN([C@@H](C)CO)C(=O)c2cc(NC(=O)c3ccncc3)ccc2O1 | 1.14% (inactive)
O=C(NC1CCN(C(=O)NCc2ccccc2)CC1)c1ccco1 | 12.3% (inactive)

SMILES | rescue activity (ATP increase)
COc1ccc(-c2cnc3c(c2)C(=O)N([C@H](C)CO)C[C@H](C)[C@H](CN(C)S(=O)(=O)c2ccc(C)cc2)O3)cc1 | 29.7% (inactive)
Cc1noc(C)c1NC(=O)Nc1ccc2c(c1)CC(=O)N([C@H](C)CO)C[C@@H](C)[C@@H](CN(C)Cc1ccc(Cl)c(Cl)c1)O2 | 35.3% (inactive)
O=CN1CCC(=O)N(Cc2ccccc2)c2ccccc21 | -9.7% (inactive)
COc1cc(NC(=O)c2ccccc2)c(OC)cc1Cl | -8.34% (inactive)
Cc1cccc(NC(=O)c2ccc(OC3CSC3)cc2)c1 | -47.3% (inactive)
COc1ccc(C2NC(C(=O)O)Cc3c2[nH]c2ccccc32)cc1OC (stereo not given) | 2.94% (inactive)
O=C1C[C@@H]2c3c(cccc3CN1Cc1ccc(Br)cc1)C[C@@H](O)[C@H]2O | 24.6% (inactive)
O=C1C[C@@H]2c3c(cccc3CN1Cc1ccc(Cl)cc1)C[C@@H](O)[C@H]2O | 14.1% (inactive)
COc1ccc(CN2[C@H](CO)[C@H]3c4ccccc4N(C(=O)c4ccccc4)C[C@H]32)cc1 | 21.3% (inactive)
O=C(CSc1nc2ccccc2[nH]1)Nc1ccc2c(c1)OCCO2 | -4.52% (inactive)
CCOc1ccc(NC(=O)CN(Cc2ccccc2)S(C)(=O)=O)cc1 | -3.7% (inactive)
Cc1cccc(Nc2nc(CC(=O)O)cs2)c1 | -21.3% (inactive)
CCOC(=O)Cc1nnc(NC(=O)COc2ccc(OC)cc2)s1 | -12.6% (inactive)
C[C@@H]1CN([C@H](C)CO)C(=O)c2cc(C3=CCCCC3)cnc2O[C@@H]1CN(C)C(=O)c1ccccn1 | 5.53% (inactive)
C[C@H]1CN([C@@H](C)CO)C(=O)c2cc(NC(=O)Cc3cn(C)c4ccccc34)ccc2O[C@@H]1CN(C)S(=O)(=O)c1cccs1 | 15.3% (inactive)
Cc1cc(C)nc(N2CCCC(C(=O)NCc3cccs3)C2)n1 (stereo not given) | -1.73% (inactive)
S=C(NCc1ccc(Cl)cc1)Nc1ccccc1 | 12% (inactive)
COc1ccc(S(=O)(=O)Nc2ccc3c(c2)CC(=O)N([C@H](C)CO)C[C@H](C)[C@@H](CN(C)Cc2ccc(C(F)(F)F)cc2)O3)cc1 | 26.2% (inactive)
Cn1c(-c2sc3cc(C(F)(F)F)cnc3c2-c2cccnc2)n[nH]c1=S | 32.8% (inactive)
CC1(C)CC(C(=O)Nc2nccs2)CCO1 (stereo not given) | 0.246% (inactive)
C[C@@H]1CN([C@@H](C)CO)C(=O)c2cc(NS(=O)(=O)c3cccs3)ccc2O[C@H]1CN(C)S(=O)(=O)c1ccc(Cl)cc1 | 10.6% [at 21 µM] (inactive)
COc1ccc(OC)c(S(=O)(=O)Nc2ccccc2C)c1 | 1.7% (inactive)
CCCOn1nnnc1-c1ccccc1 | 36.3% (inactive)
C[C@@H]1CCCCO[C@H](CN(C)C(=O)Nc2cccc3ccccc23)[C@H](C)CN([C@@H](C)CO)C(=O)c2cc(NS(=O)(=O)c3ccc(Cl)cc3)ccc2O1 | 9.78% (inactive)
CC1CCN(c2ncnc3c2cnn3Cc2ccc(Cl)cc2)CC1 | 30.3% (inactive)
C[C@H]1CN([C@@H](C)CO)C(=O)c2cc(C3=CCCCC3)cnc2O[C@@H]1CN(C)Cc1ccccc1F | 14.8% (inactive)
COc1ccccc1OCCNC1CCCC1 | 13% (inactive)

SMILES | rescue activity (ATP increase)
C[C@@H]1CN([C@H](C)CO)C(=O)Cc2cc(NS(=O)(=O)c3cn(C)cn3)ccc2O[C@@H]1CN(C)Cc1ccc(-c2ccccc2)cc1 | 26.4% (inactive)
O=C(Cn1cnc2c(cnn2-c2ccccc2)c1=O)c1ccc(Cl)cc1 | 30.3% (inactive)
CCOC(=O)c1nn(-c2cccc(Cl)c2)c(C)c1C(C)=O | 17.9% (inactive)
COc1ccc(NC(=O)Nc2cccc3c2O[C@@H](CN(C)C(=O)Nc2cccc4ccccc24)[C@@H](C)CN([C@H](C)CO)C3=O)cc1 | 4.56% (inactive)
C[C@@H]1CN([C@@H](C)CO)C(=O)c2cc(N(C)C)ccc2O[C@H]1CN(C)Cc1ccc(-c2ccccc2)cc1 | 9.05% [at 21 µM] (inactive)
Oc1ccccc1/C=N/c1c(-c2ccco2)nc2ccccn12 | -96% (inactive)
CC(c1nc2ccccc2c(=O)[nH]1)N1CCN(C)CC1 (stereo not given) | -6.72% (inactive)
C[C@H]1CN([C@@H](C)CO)C(=O)c2cc(NS(=O)(=O)c3cccs3)ccc2O[C@H]1CN(C)Cc1ccc(Cl)c(Cl)c1 | 0.067% (inactive)
O=C(NCc1ccco1)C1CCCN(S(=O)(=O)c2ccccc2)C1 (stereo not given) | 12.2% (inactive)
O=C(Nc1ccc(S(=O)(=O)N2CCCCC2)cc1)c1ccco1 | -19.1% (inactive)
C[C@@H]1CN([C@H](C)CO)C(=O)c2cc(NC(=O)Cc3cn(C)c4ccccc34)ccc2O[C@H]1CN(C)Cc1ccc(-c2ccccc2)cc1 | 24.7% (inactive)
C[C@H]1CN([C@@H](C)CO)C(=O)c2cc(NC(=O)Cc3cn(C)c4ccccc34)ccc2O[C@@H]1CN(C)Cc1ccc(C(F)(F)F)cc1 | 21.4% (inactive)
C[C@H](CO)N1C[C@H](C)[C@H](CN(C)Cc2ccc(C(=O)Nc3ccccc3N)cc2)Oc2ccc(NC(=O)Cn3cnnn3)cc2C1=O | 35.1% [at 21 µM] (inactive)
CC(=O)N(C)c1ccc(OCC(O)COc2ccc(N(C)C(C)=O)cc2)cc1 | 4.59% (inactive)
Cc1cccc(NC(=O)C2CCCN(S(=O)(=O)c3cccc4nsnc34)C2)n1 (stereo not given) | 20.1% (inactive)
CN(C(=O)c1ccc(NC(=O)Cc2ccc(NC(=O)C3CCN(C(=O)CCc4ccccc4)CC3)cc2)cc1)C1CC1 | 11.6% (inactive)
CCCc1cc(Nc2c(C)n(C)n(-c3ccccc3)c2=O)n2c(nc3ccccc32)c1C#N | 2.07% (inactive)
Cc1ccc(S(=O)(=O)Nc2cccc3c2O[C@@H](CN(C)Cc2ccc(C(F)(F)F)cc2)[C@H](C)CN([C@H](C)CO)C3=O)cc1 | 33.9% (inactive)
C[C@@H]1CCCCO[C@@H](CN(C)S(=O)(=O)c2ccc(Cl)cc2)[C@H](C)CN([C@H](C)CO)C(=O)c2cc(NS(C)(=O)=O)ccc2O1 | -1.19% (inactive)
O=C(Nc1ccc(NC(=O)c2ccco2)nc1)c1ccccn1 | -75.5% (inactive)
COc1ccc(NC(=O)Nc2ccc3c(c2)C(=O)N([C@@H](C)CO)C[C@@H](C)[C@H](CN(C)Cc2ccc(C(F)(F)F)cc2)OCCCC[C@H](C)O3)cc1 | -26% (inactive)
O=C(NCC12CC3CC(CC(C3)C1)C2)c1nn2c(c1Cl)NC(c1ccco1)CC2C(F)(F)F (stereo not given) | 2.04% (inactive)
COc1ccc(NC(=O)Nc2ccc3c(c2)C(=O)N([C@H](C)CO)C[C@H](C)[C@@H](CN(C)Cc2ccc(C(F)(F)F)cc2)OCCCC[C@@H](C)O3)cc1 | -5.5% (inactive)
COc1ccc(NC(=O)N(C)C[C@H]2Oc3c(NC(=O)Nc4cccc5ccccc45)cccc3C(=O)N([C@H](C)CO)C[C@H]2C)cc1 | -7.61% (inactive)
Cc1noc(C)c1S(=O)(=O)N(C)C[C@H]1Oc2ccc(NC(=O)Nc3cccc4ccccc34)cc2CC(=O)N([C@H](C)CO)C[C@@H]1C | 4.95% (inactive)
COc1ccccc1N1CCN(Cc2nc3ccsc3c(=O)[nH]2)CC1 | -27.8% (inactive)
